Rab9 promoter act: qHTS Assay for Rab9 Promoter Activators; actives 2.8% (n = 320,000); AID 485297, 2010; Huh7 Rab9 promoter-luciferase reporter, luminescence, 24 h; Potency, µM (top dose mostly 9.22 µM), usual class: activators; also: nearly all actives have a fitted effect of over 60% in size
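Using Huh7 cells stably transfected with Rab9 promoter–luciferase, compounds were incubated 24 h at 37 °C, 5% CO2; luciferase luminescence was read 10 min after reagent addition.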
FLuc counter: qHTS profiling assay for firefly luciferase inhibitor/activator using purifed enzyme and Km concentrations of substrates (counterscreen for miR-21 project); Luciferin 4-monooxygenase (Photinus pyralis), P08659; actives 6.9% (n = 360,000); Potency, µM (doses to about 57.5 µM), usual class: inhibitors; purified FLuc, Km substrates, luminescence inhibition; also: nearly all actives have a fitted effect of over 55% in size
Target sequence (P08659 whole entry, looked up): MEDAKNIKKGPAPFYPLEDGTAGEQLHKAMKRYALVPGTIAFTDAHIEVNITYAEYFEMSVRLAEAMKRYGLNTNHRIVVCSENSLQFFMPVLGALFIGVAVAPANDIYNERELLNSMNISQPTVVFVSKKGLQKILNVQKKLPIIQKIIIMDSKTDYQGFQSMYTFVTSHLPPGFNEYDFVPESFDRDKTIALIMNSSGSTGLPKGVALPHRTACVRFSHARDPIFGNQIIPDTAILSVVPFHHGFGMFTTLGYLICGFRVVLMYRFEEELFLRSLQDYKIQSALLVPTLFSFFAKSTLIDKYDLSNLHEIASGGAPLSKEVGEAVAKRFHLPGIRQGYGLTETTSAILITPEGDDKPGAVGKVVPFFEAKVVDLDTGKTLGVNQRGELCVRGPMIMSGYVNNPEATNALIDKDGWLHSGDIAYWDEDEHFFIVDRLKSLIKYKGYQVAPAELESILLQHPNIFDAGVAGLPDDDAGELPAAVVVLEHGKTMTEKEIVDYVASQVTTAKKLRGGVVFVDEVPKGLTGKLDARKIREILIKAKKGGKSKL
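Purified P. pyralis luciferase, 10 nM final, with Km-level 10 uM D-luciferin and 10 uM ATP in 50 mM Tris acetate pH 7.5, 10 mM Mg acetate, 0.01% Tween-20, 0.05% BSA; 6-point qHTS titration about 60 µM downward; luminescence read.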
SMN2 splice up: qHTS Assay for Enhancers of SMN2 Splice Variant Expression; actives 2.8% (n = 210,000); Potency, µM (highest dose often 46.1 µM), most hits filed as activators; HEK293 SMN2-luciferase splicing reporter, luminescence, 30-36 h; AID 1458, 2008; also: nearly all actives have a fitted effect of over 55% in size
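qHTS luciferase splicing reporter: luminescence rises when SMN2 exon 7 is included in transfected HEK293 cells. Compound exposure lasted 30-36 h at 37C, with 4.5 mM final sodium butyrate as control, followed by a ONE-Glo read.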
NPC1 prom act: qHTS Assay for NPC1 Promoter Activators | Huh7 NPC1 promoter luciferase reporter, 24 h | actives 2.4% (n = 320,000) | AID 485313, 2010 | Potency, µM (doses to about 9.22 µM), usual class: activators; also: nearly all actives have a fitted effect of over 60% in size
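Readout is luciferase luminescence, reflecting NPC1 promoter activation in stably transfected Huh7 cells after 24 h compound exposure at 37 °C in reduced-serum medium with 10% FBS.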
KinaseGlo FLuc: Counterscreen for Luciferase (Kinase-Glo TM) Inhibition | actives 0.28% (n = 200,000) | Luciferin 4-monooxygenase (Photuris pensylvanica), Q27757 | Potency, µM (titrated, usually from 38.3 µM), actives largely listed as inhibitors | Kinase-Glo luciferase, ATP luminescence, 8 min; also: nearly all actives have a fitted effect of over 60% in size
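Substrate mix (final 50 mM imidazole pH 7.2, 50 mM KCl, 7 mM MgCl2, 10 uM ATP, 0.01% Tween 20, 0.05% BSA) plus pin-tool compound, then Kinase-Glo detection mix; 8 min ambient, luminescence read.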
ELG1 genotoxic: qHTS screen for small molecules that induce genotoxicity in human embryonic kidney (HEK293T) cells expressing luciferase-tagged ELG1. HEK293T ELG1-luciferase reporter, luminescence, 16 h. Potency, µM (highest dose often 46 µM), most hits filed as activators. actives 1.3% (n = 330,000). AID 504466, 2011; also: nearly all actives have a fitted effect of over 60% in size
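Genotoxicity was scored as increased ELG1-luciferase reporter signal, measured by ONE-Glo luminescence (30 min, room temperature). Compound or vehicle exposure of the HEK293T reporter cells lasted 16 hr at 37°C.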
A number is an active result; – = inactive; ? = inconclusive; · = no result shown; [ ] = another dose, or the depositor's remark. Most compounds without a hit are left out; they make up all but 7.5% or so of the library. Calls follow the shape of the dose curve; as a rule, active = well fitted curve in the direction sought with a large enough effect; inconclusive = small, poorly fitted or top-dose-only effect, or another doubt; inactive = no such curve, though single readings can be large; an effect the other way counts as inactive or inconclusive.

SMILES	Rab9 promoter act	FLuc counter	SMN2 splice up	NPC1 prom act	KinaseGlo FLuc	ELG1 genotoxic
C=CCOc1ccc(C=Nc2ccc(OC)cc2)c(O)c1	–	8.49µM	·	–	·	–
CC1CCc2sc(C(=O)NCc3ccc(F)cc3)cc2C1 (centres undefined)	–	?	–	–	–	–
O=C(NCCc1ccc(F)cc1)c1ccncc1	–	–	·	–	·	–
CCOc1ccc(C(=O)NCC(=O)OCC(=O)Nc2ccc(C)c(S(=O)(=O)N(C)C)c2)cc1	–	4.78µM	–	–	–	–
Cn1c(SCc2ccccn2)nnc1-c1cnccn1	?	–	–	–	–	–
O=C(N/N=C/c1cccnc1)c1ccco1	–	–	·	–	·	–
Cc1cccc(C[C@H](C(=O)O)N2C(=O)c3ccc(C(=O)O)cc3C2=O)c1	–	–	·	–	·	·
Cc1occc1C(=O)Nc1ccc(Br)cc1F	3.16µM	21.3µM	–	?	–	?
CCN(Cc1ccncc1)C(=O)C(CO)c1ccccc1 (centres undefined)	–	–	–	–	–	–
O=C(N/N=C/C(Cl)=C/c1ccccc1)c1ccco1	1.4µM	5.4µM	·	2.2µM	–	?
O=C(/C=C/c1ccccc1)c1ccc2c(c1)OCO2	?	2.13µM	·	?	·	?
COc1ccc(C(=O)Nc2nnc(-c3cccs3)s2)cc1	0.79µM	1.2µM	7.1µM	1µM	–	0.52µM
CC(=O)Nc1cccc(-c2nc3ccccc3[nH]2)c1	–	?	–	–	–	–
CCOC(=O)C1CCCN(C(=O)c2cnn3c(C(F)(F)F)cc(-c4ccccc4)nc23)C1 (centres undefined)	–	–	–	–	–	–
CC(C)(C)c1ccc(NC(=O)C2=CC=CN3CCS(=O)(=O)N=C23)cc1	?	·	·	–	·	?
Cc1cc(C(=O)COC(=O)c2cc(Cl)c(O)c(Cl)c2)c(C)n1C	–	17µM	·	–	·	–
COc1ccc2c(c1)CC/C2=N\OC(=O)c1ccccc1OC	–	3µM	–	–	–	?
O=C(Nc1cccnc1)c1cc(-c2ccc(Cl)c(Cl)c2)on1	–	?	·	–	·	–
O=C(Cc1ccc(Br)cc1)N1CCN(C(=O)c2ccco2)CC1	–	–	·	–	·	–
COc1ccc(NC(=O)c2csc(Cc3ccc(Cl)cc3)n2)cc1	–	24µM	–	–	–	–
CC1CCc2c(sc3nc(SCC(=O)NCc4ccco4)nc(N)c23)C1 (centres undefined)	–	4.78µM	–	–	–	–
Cc1ccc(C)c(S(=O)(=O)n2nc(C)c(S(=O)(=O)N3CCCCCC3)c2C)c1	·	–	·	·	·	·
Cc1ccnc(NC(=O)c2cccs2)c1	2.2µM	15µM	?	3.5µM	?	?
CCCCOc1ccc(-c2nnc(-c3cc[n+](C)cc3)o2)cc1	–	–	·	–	–	–
O=C(Nc1ccc2nc(SCC(=O)N3CCOCC3)sc2c1)c1ccccc1Cl	·	21.3µM	·	·	·	·
SMILES	Rab9 promoter act	FLuc counter	SMN2 splice up	NPC1 prom act	KinaseGlo FLuc	ELG1 genotoxic
CCOc1ccc(CNS(=O)(=O)c2ccc3c(c2)CCCN3C(C)=O)cc1OC	·	–	·	·	·	·
O=C(Nc1ccc(Cl)cc1)C(Cl)C(=O)c1ccccc1 (centres undefined)	–	15.1µM	·	–	·	?
O=c1c2ccccc2nnn1CSc1ccccc1	0.56µM	1.9µM	7.9µM	1µM	–	?
Cc1ccccc1-c1nc(Cc2ccccc2)no1	?	12µM	?	?	–	?
CCCc1cc(C(=O)Nc2ccc(CC)cc2)no1	1.58µM	4.78µM	·	3.16µM	·	?
CCOCc1c(C(=O)N2CCN(CC(=O)Nc3ccc(F)cc3)CC2)oc2ccccc12	–	–	·	–	·	–
COc1ccc(N)c2c1C(=O)c1ccccc1C2=O	?	24µM	?	–	–	?
CCOc1ccc(C(=O)NCCS(=O)(=O)N2CCN(c3cccc(Cl)c3)CC2)cc1	·	–	·	·	·	·
N/C(=N\OC(=O)CCC1CCCC1)c1ccccn1	–	0.477µM	?	–	–	?
CN(C)/C=C/C(=O)c1cnc(-c2ccccc2)s1	1.41µM	10.7µM	11.2µM	2µM	–	?
CCOC(=O)c1sc(-c2ccc(Cl)cc2Cl)nc1O	–	17µM	·	–	·	–
CCOC(=O)c1ccc2c(c1)NCc1cccc(OC)c1O2	2.82µM	5.36µM	·	2.51µM	·	?
Cc1cccc(NC(=S)N/N=C/c2cccc(O)c2)c1C	–	?	·	–	·	–
Nc1ccc(C(=O)N/N=C/c2cccc(Oc3ccccc3)c2)cc1	–	12µM	·	–	·	–
CC(C)c1ccc(/C=C/C(=O)N2CCCCCC2)cc1	–	15µM	–	–	–	?
Cn1c(=O)[nH]c(=O)c2c1nc(CN1CCN(c3ccccc3F)CC1)n2Cc1ccc(F)cc1	·	–	–	·	·	·
Cc1ccccc1NC(=S)N/N=C/c1ccc(O)cc1O	–	2.4µM	·	?	·	?
COC(=O)c1ccc(-c2nc3ccccc3[nH]2)cc1	0.5µM	1.7µM	8.9µM	0.71µM	?	?
Cc1ccc(S(=O)(=O)N2CCC(C(=O)Nc3ncccc3O)CC2)cc1	–	–	·	–	·	–
N#Cc1nc(-c2ccccc2F)oc1NCc1ccccc1	–	–	–	–	–	–
Cc1ccc(-c2cc3c(N=O)c4ccccc4c-3n[nH]2)cc1	?	0.0953µM	–	–	10µM	?
Cc1ccc(N(CC(=O)NCc2ccccc2)C(=O)c2csnn2)c(C)c1	–	–	·	–	·	–
Cc1ccc2c(c1)cc1c(=O)n(CC(=O)NCc3ccco3)nc(C)n12	·	–	–	·	·	·
Cc1ccc2oc(-c3ccc(C)c(NC(=O)c4ccc(-c5ccccc5[N+](=O)[O-])o4)c3)nc2c1	·	10.7µM	–	·	·	·

High-throughput results as filed in PubChem BioAssay.
